Rows were chosen to be rich in hits. Some 7.9% of all compounds tested hit in one or more screens of this group.
KB-3-1 cytotox: KB-3-1 parental cell cytotoxicity. KB-3-1 viability, CellTiter-Glo ATP luminescence, 72 h. Potency, µM (top dose mostly 46.1 µM), actives largely listed as cytotoxic. 400,000 compounds, 1.4% hits. AID 1347075; also: % is scaled to controls: 0 for no effect and ±100 for the full control effect; nearly all actives have a fitted effect of over 60% in size
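Cells are dispensed, compounds pinned in, plates held at 37 °C for 72 h, then CellTiter-Glo is added and luminescence read after 10 minutes. Cell line: parental KB-3-1 in phenol-red-free DMEM, 10% FBS.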
SW480 rereplic: inducers of DNA re-replication in SW480 colon cancer cells. 340,000 compounds, 1.8% hits. SW480 DNA re-replication, Hoechst DNA content imaging, 48 h. Potency, µM (doses to about 46.1 µM), for inactives: top-dose re-replication activation, actives largely listed as activators; also: % of control where 0% means no effect; nearly all actives have a fitted effect of over 55% in size
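250 cells/well; 23 nL cpd via pin tool; 48 hr, 37 C, 5% CO2; Hoechst 40 min; imager read of total nuclear intensity, ex 405/em 500-530 nm.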
HT1080-NT tox: kills 2HG-producing HT-1080-NT fibrosarcoma cells; 360,000 compounds, 1.6% hits; Potency, µM (doses to about 46.1 µM), inactives show at the highest dose activity, negative = less viability, most hits filed as cytotoxic; HT-1080-NT fibrosarcoma viability, CellTiter-Glo ATP luminescence, 48 h;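 also: NT is the 2HG producing partner of a matched IDH1 knockdown line; 0% = DMSO-treated cells and -100% = media-only wells without cells; nearly all actives have a fitted effect of over 55% in size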
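Viability of the 2HG-overproducing fibrosarcoma line after 48 hours of compound exposure at 37 degrees C was determined by luminescence with CellTiter-Glo, and concentration-effect curves were then fitted and categorized.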
KB-V1 cytotox: kills drug-selected multidrug resistant KB-V1 cells; KB-V1 MDR cells viability, CellTiter-Glo, 72 h; Potency, µM (doses to about 46.1 µM), usual class: cytotoxic; 400,000 compounds, 3.4% hits; also: % is scaled to controls: 0 for no effect and ±100 for the full control effect; nearly all actives have a fitted effect of over 60% in size
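Following 72 h at 37 degrees C with compound, KB-V1 cell viability was read by CellTiter-Glo luminescence, medium being phenol-red-free DMEM plus 10% FBS; concentration-response parameters came from normalized, curve-fitted qHTS data.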
HT1080 IDH1KD tx: kills HT-1080 cells with IDH1 knockdown; Potency, µM (top dose mostly 46.1 µM), for inactives: top-dose activity, negative = toxicity, most hits filed as cytotoxic; 360,000 compounds, 2% hits; AID 686971; HT-1080 IDH1 knockdown viability, ATP luminescence, 48 h;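 also: 0% = DMSO wells and -100% = cell-free medium wells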
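In this qHTS, HT-1080 cells depleted of IDH1 are exposed for 48 h at 37 °C to compound titrations. Toxicity is scored from CellTiter-Glo luminescence, with DMSO as full viability and medium alone as none.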
MCF10A rerep: DNA re-replication induction in MCF 10a cells. MCF 10A DNA re-replication, Hoechst nuclear intensity, 48 h. Potency, µM (titrated, usually from 46.1 µM), for the others: at the highest dose activity, positive = re-replication, usual class: activators. 350,000 compounds, 2.9% hits; also: % of control where 0% means no effect; nearly all actives have a fitted effect of over 50% in size
An asterisk follows results filed as active; i = inactive; ? = inconclusive; . = no result shown; [ ] = remark or other dose. Calls follow the shape of the dose curve; as a rule, active = well fitted curve in the direction sought with a large enough effect; inconclusive = small, poorly fitted or top-dose-only effect, or another doubt; inactive = no such curve, though single readings can be large; an effect the other way counts as inactive or inconclusive. Potency is read from the fitted curve at half-maximal effect.

SMILES	KB-3-1 cytotox	SW480 rereplic	HT1080-NT tox	KB-V1 cytotox	HT1080 IDH1KD tx	MCF10A rerep
Cc1cc(C)c(C#N)c(SCc2nc3ccccc3[nH]2)n1	i	18.4µM*	-16.2%	i	-19.4%	12.6µM*
CCn1c2c(c(=O)n3ncc(C(=O)Nc4cccc(Cl)c4C)c13)CN(Cc1ccc(OC)cc1)CC2	i	.	.	i	.	.
O=C(Nc1ccccc1-c1nnc(SCc2ccccc2)o1)c1ccccc1	i	0.1%	-4.4%	14.6µM*	3.5%	?
O=C(COc1ccc(Br)cc1Cl)NC1CCCCC1	?	-1.2%	8.4%	18.4µM*	17.6%	1.0%
CC(C)(C)NC(=O)c1ccc2c(c1)N(CC(=O)N1CCCC1)C(=O)C(C)(C)O2	i	9.6%	2.5%	?	-1.2%	?
COC(=O)c1c(NC(=O)c2ccccc2)sc(Cc2ccccc2)c1C	i	9.9%	10.7%	13µM*	10.0%	?
O=C(OC1CCOC1=O)c1ccccc1C(=O)c1ccc(Cl)c([N+](=O)[O-])c1 (centres undefined)	i	?	-0.4%[9.24 µM]	i	?	4.61µM*
COc1ccc(C(=O)NCCc2c[nH]c3ccc(OC)cc23)cc1	i	-8.8%	19.7%	i	24.6%	4.4%
O=C(CN1CCN(C(=O)C2CCCO2)CC1)Nc1cc(C(F)(F)F)ccc1Cl (centres undefined)	i	4.5%	2.2%	i	0.5%	2.2%
CC(=O)c1cccc(S(=O)(=O)N2CCCC(c3nc(-c4ccc(C)o4)no3)C2)c1 (centres undefined)	i	-0.3%	2.7%	i	8.0%	-4.0%
Cc1ccc(S(=O)(=O)Oc2ccc(/C=C(/NC(=O)c3ccccc3)C(=O)NCC(=O)O)cc2)cc1	i	6.51µM*	-4.5%	i	1.9%	-3.2%
c1ccc(CNCCC(Cc2ccccc2)c2ccco2)cc1 (centres undefined)	?	?	16.4µM*	?	16.4µM*	9.5%
CCOC(=O)c1c(NC(=O)CCN2CCOCC2)sc(C)c1-c1ccccc1	i	7.1%	-5.0%	i	-4.1%	?
Cc1cc(N(C)C)c(C)cc1/C=C/c1ccnc2ccccc12	2.91µM*	.	.	6.51µM*	.	.
Cc1nn(-c2cccc(Cl)c2)c(Cl)c1/C=N/NC(=O)c1cccs1	?	?	-1.8%	?	?	?
CCOc1ccc2nc(SC3CC(=O)N(c4ccc(C)cc4)C3=O)sc2c1 (centres undefined)	i	?	-3.1%	i	?	?
COC(=O)c1sc(N)c(C(=O)OC)c1COC(=O)c1c(C)noc1C	5.17µM*	2.91µM*	7.08µM*	5.17µM*	6.31µM*	9.2µM*
COc1ccccc1N1CCN(C(=O)c2ccc3ncsc3c2)CC1	5.17µM*	16.4µM*	11.6µM*	11.6µM*	8.2µM*	20.6µM*
O=C1Nc2cccnc2N(C(=O)CCl)c2ccccc21	20.6µM*	14.6µM*	?	16.4µM*	16.4µM*	14.6µM*
Cc1ccc(-c2nn(-c3ccccc3Cl)cc2C(=O)NCC2CCCO2)cc1 (centres undefined)	i	17.4%	-9.0%	?	-29.8%	?
Cc1c(Cl)cccc1Nc1ccccc1C(=O)O	i	-2.8%	6.8%	i	-12.5%	?
Cc1ccc(C(=O)NCC(=O)N(C)CC(=O)Nc2ccccc2Br)s1	i	-3.9%	3.6%	20.6µM*	-0.2%	-1.5%
COc1cccc(C(C)(O)c2nc(-c3ccc(S(C)(=O)=O)cc3)cs2)c1 (centres undefined)	18.4µM*	.	-16.7%	16.4µM*	-29.1%	.
COc1cc(NCCCCC(C)N)c2nccc(C)c2c1 (centres undefined)	5.17µM*	.	?	?	?	.
COc1cccc(C(=O)/C=C/Nc2cc(C)ccc2O)c1	i	18.4µM*	-10.6%	?	?	100.2%
SMILES	KB-3-1 cytotox	SW480 rereplic	HT1080-NT tox	KB-V1 cytotox	HT1080 IDH1KD tx	MCF10A rerep
CCOP1(=O)C=C(Sc2ccc([N+](=O)[O-])cc2[N+](=O)[O-])C(C)(C)O1 (centres undefined)	i	-10.9%	-0.1%	i	0.4%	-6.2%
CCOc1ccc(NC(=O)CN(C)C(=O)c2cn(-c3ccc(C)cc3)nc2-c2cccc(OC)c2)cc1OCC	i	-4.6%	-4.2%	5.8µM*	-2.0%	?
CCN(CC)CCN(C(=O)c1cc2ccccc2cc1OC)c1nc2ccc(F)cc2s1	i	?	18.4µM*	i	?	12.4%
Cc1cccc(Nc2nc(NCc3ccco3)nc(N)c2[N+](=O)[O-])c1	i	11.8%	0.2%	i	-9.8%	20.2%
O=C(NC1CCCCCC1)c1cc(S(=O)(=O)N2CCOCC2)ccc1N1CCCCC1	?	1.0%	?	8.2µM*	?	20.7%
O=C1CCC(/C=C/c2ccccc2)=NN1	?	-30.9%	0.1%	5.17µM*	1.5%	0.3%
Cc1ccc(NC(=O)N2C(=O)C3(OCCO3)c3ccccc32)cc1	i	-2.2%	7.1%	i	12.0%	3.1%
CCCOc1nc2c(c(=O)n(C)c(=O)n2C)n1Cc1cccc2ccccc12	i	9.7%	9.6%	5.8µM*	6.7%	17.6%
Cc1noc(C)c1NC(=O)NC(c1ccccc1)c1ccccc1	i	-3.0%	7.1%	i	5.9%	9.8%
COc1cccc(NC2C=CS(=O)(=O)C2)c1 (centres undefined)	i	-1.7%	5.7%	?	7.3%	0.6%
CCOC(=O)c1c(-c2ccc(C)o2)csc1NC(=O)COC(=O)c1cccs1	i	-2.6%	-4.0%	i	-10.1%	9.1%
O=c1oc2c(O)cccc2cc1-c1nc2ccccc2[nH]1	20.6µM*	3.26µM*	-3.9%	i	-9.4%	?
Cn1cc(CCC(=O)N2CCCC(CCC(=O)NCc3ccccc3F)C2)cn1 (centres undefined)	i	19.3%	-4.4%	i	-0.4%	0.9%
COc1cccc(/C=N/NC(=O)CNC(=O)c2cccs2)c1O	i	-7.0%	?	i	?	0.3%
COc1ccc(CN2CCN(c3ncccn3)CC2)c(C)c1C	i	-5.8%	-14.8%	i	-1.5%	-18.8%
CN(c1cccc(NC(=O)c2ccc(Cl)c(S(=O)(=O)Nc3ccccc3)c2)c1)S(C)(=O)=O	i	8.0%	?	i	?	8.6%
Cc1ccc([N+](=O)[O-])cc1S(=O)(=O)Nc1cccc(S(=O)(=O)Nc2ccccc2C(=O)O)c1	.	-1.3%	5.4%	.	2.4%	11.0%
